In the supplement of paper PMC11150407 one finds cell viability data, which are given here for 58 molecules.

The structures appear in SMILES notation. In all, about 2,100 compounds went through this assay and about 180 (8.6%) showed an effect of 50% or more. For the sample, strong results were picked, then their nearest neighbours and some compounds at random.

For this experiment, the system named is MOLM1 and UCSD/AML1 (averaged). The experiment is described as follows: cell viability relative to DMSO control (POC); higher = less growth inhibition. Particulars: 1 µM; 72 h. The procedure: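 Primary viability screen in the 3q26 EVI1-high AML cell lines MOLM1 and UCSD/AML1 (1.5e3 cells/well, 384-well), compounds at 1 uM for 72 h. ATP CellTiter-Glo read-out given as percent of viable cells over DMSO control (POC), averaged over duplicates. DMSO was the negative control and 5 uM etoposide the positive control. This mapping covers the MicroSource Spectrum and Selleck anticancer libraries (drug names).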
As to `CC(C)CCCC1(C)C=Cc2c(O)c3c(c(CCC(C)C)c2O1)OC12C(CC4CC1C(C)(C)OC2(CCC(C)C(=O)O)C4O)C3=O` (stereo not drawn), the cell viability was found to be 106%. For the molecule `CC[C@@H](C)C(=O)O[C@H]1[C@H](O)[C@H]2[C@@H](CN3C[C@@H](C)CC[C@H]3[C@@]2(C)O)[C@@H]2C[C@]34O[C@]5(O)[C@@H](OC(=O)[C@@](C)(O)CC)CC[C@@]3(C)[C@@H]5[C@@H](OC(C)=O)[C@@H](OC(C)=O)[C@H]4[C@@]21O`, the cell viability was determined as 89.1%. Turning to `COc1ccc(C[C@H]2NC[C@H](O)[C@H]2OC(C)=O)cc1`, the cell viability was found to be 3.59%.

Consider `C[C@@H]1C(=O)O[C@H]2[C@H]1CC[C@@]1(C)C=CC(=O)[C@@]3(C)O[C@@]213` [EPOXY (4,5alpha)-4,5-DIHYDROSANTONIN], for which the cell viability came out at 95.7%. `C/C=C(/C)C(=O)O[C@H]1CC[C@@]2(C)[C@@H]3CC[C@H]4[C@]5(O)C[C@H](O)[C@@]6(O)[C@@H](CN7C[C@@H](C)CC[C@H]7[C@@]6(C)O)[C@]5(O)C[C@@]42O[C@]13O`: the cell viability was 94.9%. Turning to `O=C(NC(=O)c1ccccc1Cl)Nc1ccc(OC(F)(F)F)cc1`, the cell viability came out at 113%. Under `S=C=NCc1ccccc1` stands 95.3%; under `CN[C@@H](C)[C@@H](O)c1ccccc1`, 105%. As for `CC1CC(Cl)CCC1C(=O)OC(C)(C)C` (stereo not drawn), the cell viability was found to be 102%.

With `CC(O)(CS(=O)(=O)c1ccc(F)cc1)C(=O)Nc1ccc(C#N)c(C(F)(F)F)c1` (stereo not drawn) [Bicalutamide (Casodex)], the cell viability amounted to 101%. For the molecule `CNc1ccc(C(=O)CC(O)CCC(C)C2OC(=O)CC(O)CC(=O)CC(O)CC(O)CC(O)CC(O)CC3(O)CC(O)C(C(=O)OC)C(CC(O[C@@H]4O[C@H](C)[C@@H](O)[C@H](N)[C@@H]4O)/C=C/C=C/C=C/C=C/C=C/C=C/C=C/C2C)O3)cc1.COC(=O)C1C(O)CC2(O)CC(O)CC(O)CC(O)CC(O)CC(=O)CC(O)CC(=O)OC(C(C)CCC(O)CC(=O)c3ccc(N)cc3)C(C)/C=C/C=C/C=C/C=C/C=C/C=C/C=C/C(O[C@@H]3O[C@H](C)[C@@H](O)[C@H](N)[C@@H]3O)CC1O2` (stereo partly drawn), the cell viability turned out to be 93.4%.

For `N[C@@H]1C[C@H]1c1ccccc1.N[C@H]1C[C@@H]1c1ccccc1`, the cell viability came out at 93.1%. Consider `Cc1nccc2c1[nH]c1cc(O)ccc12`, for which the cell viability is 81%.

Regarding `CNC1CC(N)C(O)C(OC2OC(CO)C(O)C3OC4(OC(C(N)CO)C(O)C(O)C4O)OC23)C1O` (stereo not drawn), the cell viability stood at 103%. Under `CC(C)(O)[C@@H]1[C@H]2OC(=O)[C@@H]1[C@]1(O)C[C@H]3O[C@]34C(=O)O[C@H]2[C@]14C` stands 87.8%; under `C/C(=C\c1csc(C)n1)[C@@H]1C[C@@H]2O[C@@H]2CCC[C@H](C)[C@H](O)[C@@H](C)C(=O)C(C)(C)[C@@H](O)CC(=O)O1` [Epothilone A], 18.5%; under `C/C(=C\c1csc(C)n1)[C@@H]1C[C@@H]2O[C@]2(C)CCC[C@H](C)[C@H](O)[C@@H](C)C(=O)C(C)(C)[C@@H](O)CC(=O)O1` [Epothilone B (EPO906)], 13.4%.

Turning to `C[C@H](N)[C@H](O)c1ccc(O)c(O)c1`, the cell viability came to 105%.

In the case of `CC1=CCCC2C1(C)CCC(C)C2(C)CC/C(C)=C/Cn1c[n+](C)c2c(N)ncnc21` (stereo not drawn) [AGELASINE (stereochemistry of diterpene unknown)], the cell viability came out at 109%. As for `CC(C)=CCCC1(C)C=Cc2c(O)c3c(c(CC=C(C)C)c2O1)OC12C(=CC4CC1C(C)(C)OC2(C/C=C(/C)C(=O)O)C4O)C3=O` (stereo not drawn), the cell viability stood at 99.7%. Consider `C[C@H]1C(=O)O[C@@H]2CCN3CC=C(COC(=O)[C@](C)(O)[C@]1(C)O)[C@H]23`, for which the cell viability turned out to be 103%. Under `C[C@]12C=CC(=O)C=C1CC[C@@H]1[C@@H]2CC[C@]2(C)C(=O)CC[C@@H]12` stands 101%; under `CC(=O)OC1CCC23C(=O)OC45CCC(C6=CC(=O)OC6)C4(C)CCC2C5CCC3(O)C1` (stereo not drawn), 5.23%. The figure for `CC(=O)C1CCC2C3CCC4C[C@H](O)CCC4(C)C3C[C@H](O)C12C` (stereo partly drawn) [DIHYDROXY (3alpha,12alpha)PREGNAN-20-ONE] is 105%; for `NCC(=O)c1ccccc1` it is 130%; for `c1cncc([C@@H]2CCCCN2)c1` it is 107%. For `CCC12C=CCN3CC[C@@]4(c5ccc(OC)cc5N(C)[C@H]4[C@@](O)(C(=O)OC)[C@@H]1OC(C)=O)[C@@H]32` (stereo partly drawn), the cell viability came out at 94%. Take `C[C@]12CC[C@H](O)C[C@H]1CC[C@@H]1[C@@H]2CC[C@]2(C)[C@@H](C3=CC(=O)OC3)[C@@H](O)C[C@]12O`: the cell viability was 99.6%.

As for `CC(=O)O[C@@H]1C[C@H]2C(C)(C)C(=O)C=C[C@]2(C)[C@H]2CC[C@]3(C)C(=CC(=O)O[C@H]3c3ccoc3)[C@@]21C`, the cell viability turned out to be 75.1%.

With `CN1C2CCC1CC(O)C2` (stereo not drawn), the cell viability came out at 109%. Under `CC1(C)C(=O)C=C[C@]2(C)[C@H]3CC[C@@]4(C)[C@H](c5ccoc5)OC(=O)[C@H]5O[C@]54[C@]3(C)[C@H](O)C[C@@H]12` stands 98.3%.

Regarding `O=C(NC(=O)c1c(F)cccc1F)Nc1cc(Cl)c(OC(F)(F)C(F)C(F)(F)F)cc1Cl` (stereo not drawn), the cell viability came to 93.9%. In the case of `COc1cc([C@@H]2c3cc4c(cc3[C@H](OC(C)=O)[C@H]3COC(=O)[C@H]23)OCO4)cc(OC)c1OC`, the cell viability was 6.04%. The figure for `O=[N+]([O-])O[C@@H]1CO[C@H]2[C@@H]1OC[C@@H]2O` is 98.1%; for `C[CH2][Hg][S]c1ccccc1C(=O)[O-].[Na+]` it is 99.6%. Take `COc1c2c(cc3c1OCO3)CCN(C)C2`: the cell viability is 119%. For the molecule `C=C(C)[C@H]1Cc2c(ccc3c2O[C@@H]2COc4cc(OC)c(OC)cc4[C@@H]2C3=O)O1`, the cell viability worked out at 26.4%. Under `COc1ccc2c(c1OC)C(=O)O[C@@H]2[C@H]1c2cc3c(cc2CCN1C)OCO3` stands 88%; under `Nc1ncn[nH]1`, 109%.

Turning to `CNC(C)C(O)c1ccccc1` (stereo not drawn), the cell viability stood at 96.1%. The figure for `C[C@H]1CC[C@]2(NC1)O[C@H]1C[C@H]3[C@@H]4CC[C@H]5C[C@@H](O)CC[C@]5(C)[C@H]4CC[C@]3(C)[C@H]1[C@@H]2C` is 93.3%; for `COC(=O)C1=CCCN(C)C1` it is 98.5%. The figure for `CC[C@@]1(O)C[C@H](O[C@H]2C[C@H](N(C)C)[C@H](O)[C@H](C)O2)c2c(cc3c(c2O)C(=O)c2c(O)ccc(O)c2C3=O)[C@H]1C(=O)OC` is 0.762%; for `O=C(O)CC[N+](=O)[O-]` [BOVINOCIDIN (3-nitropropionic acid)] it is 94.6%. The figure for `C[C@]12CCC(=O)C=C1C=C[C@@H]1[C@@H]2CC[C@@]2(C)[C@H]1CC[C@@]2(O)CCC(=O)O` is 111%; for `CC1(C)C(=O)[C@@H]2O[C@@H]2[C@@]2(C)C1C[C@@H](O)[C@]1(C)C2CC[C@@]2(C)[C@H](c3ccoc3)OC(=O)C3OC321` (stereo partly drawn) [1,2alpha-EPOXYDEACETOXYDIHYDROGEDUNIN] it is 91.4%. For the molecule `C=C(C)[C@H]1Cc2c(ccc3c(=O)c4c(oc23)COc2cc(OC)c(OC)cc2-4)O1`, the cell viability stood at 106%. As for `C#CCN(C)[C@H](C)Cc1ccccc1`, the cell viability amounted to 84.3%. Under `OC[C@@H]1CCCN2CCCC[C@H]12` stands 83%; under `CCC(C)C(=O)OC1CC2(C)C(c3ccoc3)OC(=O)CC23OC2(C)OC34C(OC(=O)C(C)C)C3(O)C(OC(=O)C5(C)OC5C)C5(C)CC3(O)C(C)(C5CC(=O)OC)C14O2` (stereo not drawn), 91.2%. As for `C[C@@H]1O[C@@H](O[C@H]2C[C@@H](O)[C@]3(CO)[C@H]4[C@H](O)C[C@]5(C)[C@@H](C6=CC(=O)OC6)CC[C@]5(O)[C@@H]4CC[C@]3(O)C2)[C@H](O)[C@H](O)[C@H]1O`, the cell viability was 1.94%. The figure for `C[C@H]1CC[C@]2(NC1)O[C@H]1C[C@H]3[C@@H]4CC[C@H]5C[C@@H](O[C@@H]6O[C@H](CO)[C@H](O[C@@H]7O[C@H](CO)[C@@H](O)[C@H](O[C@@H]8OC[C@@H](O)[C@H](O)[C@H]8O)[C@H]7O[C@@H]7O[C@H](CO)[C@@H](O)[C@H](O)[C@H]7O)[C@H](O)[C@H]6O)CC[C@]5(C)[C@H]4CC[C@]3(C)[C@H]1[C@@H]2C` is 65.2%; for `CNC(C)[C@H](O)c1ccccc1` (stereo partly drawn) it is 93.6%; for `O=c1[nH]c2ccccc2n1C1CCN(CCCC(c2ccc(F)cc2)c2ccc(F)cc2)CC1` it is 94.7%. Under `COP(=S)(OC)Oc1ccc(Sc2ccc(OP(=S)(OC)OC)cc2)cc1` stands 101%; under `C=C[C@H]1CN2CC[C@H]1C[C@H]2[C@H](O)c1ccnc2ccccc12`, 105%; under `COc1cc(OC)c2c(c1)O[C@H](c1ccc(OC)c(OC)c1)[C@@H](O)C2`, 100%. The figure for `COc1cc2c(cc1OC)[C@@H]1C(=O)c3ccc(OC)c(CC=C(C)C)c3O[C@@H]1CO2` is 103%.
